Assay results taken from PubChem BioAssay (Tox21).
Records with an inconclusive call do not appear. Activity calls are given as the source filed them. Unless noted, calls follow the shape of the dose curve; as a rule, active = well fitted curve in the direction sought with a large enough effect in the repeat runs; inconclusive = weak or mixed curves; inactive = no such curve, though single readings can be large; an effect the other way counts as inactive or inconclusive.

Columns and labels:
[1] = qHTS assay to identify small molecule agonists of the sonic hedgehog signaling (Shh) pathway (AID 1259368; calls by dose curve;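 also: NIH/3T3-derived 3T3Gli1-Luc cells carrying a stable Gli1-driven firefly luciferase reporter; series mostly up to about 92 µM; nearly all actives have a fitted effect of over 15% in size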)
In short: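 Luminescence was read after 30 min at room temperature with luciferase reagent. Before that, 3T3Gli1-Luc cells (NIH/3T3 clone, stable Gli1-Luc reporter; 2,000/well) were exposed to compounds for 24 hr at 37C, 5% CO2, compounds being added 4 hr post-plating.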

[2] = qHTS assay to identify small molecule antagonists of the sonic hedgehog signaling (Shh) pathway (AID 1259369; calls by dose curve; also: nearly all actives have a fitted effect of over 45% in size; also: potency is read from the fitted curve at half-maximal effect)
In short: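 Antagonist mode: compound added to 3T3 Gli1-Luc cells followed by conditioned-medium stimulation, 24 h at 37 C, 5% CO2. Inhibition taken as loss of Gli1-driven luciferase luminescence.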

[3] = biological target: Estrogen receptor beta (Homo sapiens) (UniProt Q92731); test: qHTS assay to identify small molecule agonists of the estrogen receptor beta (ER-beta) signaling pathway (AID 1259377; active = well fitted activation curve with a large enough effect in the signal ratio in the repeat runs, not every such curve was filed as active; the % refers to the signal ratio)
Chain of Estrogen receptor beta (Homo sapiens) (Q92731 whole entry, looked up): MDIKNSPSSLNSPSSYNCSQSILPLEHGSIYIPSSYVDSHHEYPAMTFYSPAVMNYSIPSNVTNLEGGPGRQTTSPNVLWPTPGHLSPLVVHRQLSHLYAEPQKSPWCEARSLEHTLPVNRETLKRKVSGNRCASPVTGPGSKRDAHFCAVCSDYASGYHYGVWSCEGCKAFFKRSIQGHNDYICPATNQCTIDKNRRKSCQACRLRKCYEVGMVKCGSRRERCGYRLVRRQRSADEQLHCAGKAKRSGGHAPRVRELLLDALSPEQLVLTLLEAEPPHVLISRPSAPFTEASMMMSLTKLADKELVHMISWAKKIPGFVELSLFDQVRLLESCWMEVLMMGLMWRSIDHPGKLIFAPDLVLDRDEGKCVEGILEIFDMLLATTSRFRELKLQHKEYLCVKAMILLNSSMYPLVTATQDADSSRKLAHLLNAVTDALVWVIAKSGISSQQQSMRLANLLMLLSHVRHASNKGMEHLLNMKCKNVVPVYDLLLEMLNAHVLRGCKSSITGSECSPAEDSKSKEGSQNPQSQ
In short: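 Reporter cells (HEK293T, ER-beta-UAS-bla) receive compounds or DMSO after a 6 hr pre-incubation. They then incubate 16 hr at 37C/5% CO2, and fluorescence from LiveBLAzer B/G substrate is measured after 2 hours at room temperature.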

[4] = qHTS assay to identify small molecule agonists of the androgen receptor (AR) signaling pathway in the presence of an antagonist - cell viability counter screen (AID 1259379); also: nearly all actives have a fitted effect of over 25% in size; also: potency is read from the fitted curve at half-maximal effect
In short: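 Cytotoxicity counter-screen run in the same wells as the nilutamide-challenged (3.0 µM final) AR agonist assay in MDA-kb2 cells. Compounds tested at 15 concentrations for 16 h, 37 °C without CO2; CellTiter-Fluor fluorescence read.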

[5] = qHTS assay to identify small molecule antagonists of the estrogen receptor beta (ER-beta) signaling pathway - cell viability counter screen (AID 1259382); also: series mostly up to about 92 µM; nearly all actives have a fitted effect of over 55% in size
In short: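 Cytotoxicity was measured in the same wells by CellTiter-Glo luminescence after 30 min at room temperature. Cells were ER-beta-bla HEK293T in charcoal-stripped serum, given compound together with 1 nM E2 and incubated 16 h at 37C.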

[6] = qHTS assay to identify small molecule agonists or antagonists of the thyroid stimulating hormone receptor (TSHR) signaling pathway - wild type cell line counter screen (AID 1259384; calls by dose curve)
In short: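 Wild-type HEK293 cells were plated 18 h at 37 C/5% CO2, pin-dosed with compound plus Ro20-1724 medium, held 30 min at room temperature, then given cAMP-d2 and anti-cAMP-cryptate; fluorescence was read after 1 h. Fifteen concentrations, triplicate.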

[7] = biological target: Thyrotropin receptor (Homo sapiens) (UniProt P16473); test: qHTS assay to identify small molecule antagonists of the thyroid stimulating hormone receptor (TSHR) signaling pathway (AID 1259385; calls by dose curve; also: nearly all actives have a fitted effect of over 20% in size)
Chain of Thyrotropin receptor (Homo sapiens) (P16473 whole entry, looked up): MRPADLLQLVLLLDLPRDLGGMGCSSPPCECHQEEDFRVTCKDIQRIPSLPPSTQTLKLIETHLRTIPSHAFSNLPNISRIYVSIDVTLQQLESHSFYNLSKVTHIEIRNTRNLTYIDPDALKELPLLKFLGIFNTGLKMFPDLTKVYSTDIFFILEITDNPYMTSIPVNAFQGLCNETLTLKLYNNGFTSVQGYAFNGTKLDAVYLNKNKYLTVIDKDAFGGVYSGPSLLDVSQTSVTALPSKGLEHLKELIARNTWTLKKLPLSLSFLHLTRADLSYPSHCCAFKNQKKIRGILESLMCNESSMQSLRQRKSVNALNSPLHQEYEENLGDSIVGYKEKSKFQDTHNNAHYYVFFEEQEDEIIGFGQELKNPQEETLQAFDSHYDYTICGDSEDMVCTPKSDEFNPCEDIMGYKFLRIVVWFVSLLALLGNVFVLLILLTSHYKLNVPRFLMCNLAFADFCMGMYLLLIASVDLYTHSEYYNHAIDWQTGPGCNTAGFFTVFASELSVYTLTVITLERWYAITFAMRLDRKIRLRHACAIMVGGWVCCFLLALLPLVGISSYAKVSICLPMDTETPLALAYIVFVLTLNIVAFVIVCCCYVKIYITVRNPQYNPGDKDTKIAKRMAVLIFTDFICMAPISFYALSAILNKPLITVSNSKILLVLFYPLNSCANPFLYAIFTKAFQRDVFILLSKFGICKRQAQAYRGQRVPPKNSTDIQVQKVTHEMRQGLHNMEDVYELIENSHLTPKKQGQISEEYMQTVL
In short: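 TSHR-HEK293 cells were plated and held 18 h at 37C/5% CO2, then given compound plus Ro20-1724 and stimulated with TSH at 1.5 ng/mL final. After 30 min at room temperature, cAMP was detected with cAMP-d2/anti-cAMP-cryptate (1 h) by fluorescence.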

[8] = qHTS assay to identify small molecule agonists of the estrogen receptor alpha (ER-alpha) signaling pathway in the presence of an antagonist - cell viability counter screen (AID 1259386); also: nearly all actives have a fitted effect of over 30% in size; also: potency is read from the fitted curve at half-maximal effect
In short: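 Compounds tested at 15 concentrations for 22 h at 37C alongside 10.0nM (final) ICI-182,780 antagonist, in VM7Luc4E2 cells grown in phenol red-free, charcoal-stripped medium. Viability read by CellTiter-Fluor fluorescence after 1 h reagent incubation.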

[9] = biological target: Progesterone receptor (Homo sapiens) (UniProt P06401); test: qHTS assay to identify small molecule antagonists of the progesterone receptor (PR) signaling pathway (AID 1346795; active = well fitted inhibition curve with a large enough effect in the signal ratio in the repeat runs, not every such curve was filed as active; the % refers to the signal ratio; also: potency is read from the fitted curve at half-maximal effect)
Chain of Progesterone receptor (Homo sapiens) (P06401 whole entry, looked up): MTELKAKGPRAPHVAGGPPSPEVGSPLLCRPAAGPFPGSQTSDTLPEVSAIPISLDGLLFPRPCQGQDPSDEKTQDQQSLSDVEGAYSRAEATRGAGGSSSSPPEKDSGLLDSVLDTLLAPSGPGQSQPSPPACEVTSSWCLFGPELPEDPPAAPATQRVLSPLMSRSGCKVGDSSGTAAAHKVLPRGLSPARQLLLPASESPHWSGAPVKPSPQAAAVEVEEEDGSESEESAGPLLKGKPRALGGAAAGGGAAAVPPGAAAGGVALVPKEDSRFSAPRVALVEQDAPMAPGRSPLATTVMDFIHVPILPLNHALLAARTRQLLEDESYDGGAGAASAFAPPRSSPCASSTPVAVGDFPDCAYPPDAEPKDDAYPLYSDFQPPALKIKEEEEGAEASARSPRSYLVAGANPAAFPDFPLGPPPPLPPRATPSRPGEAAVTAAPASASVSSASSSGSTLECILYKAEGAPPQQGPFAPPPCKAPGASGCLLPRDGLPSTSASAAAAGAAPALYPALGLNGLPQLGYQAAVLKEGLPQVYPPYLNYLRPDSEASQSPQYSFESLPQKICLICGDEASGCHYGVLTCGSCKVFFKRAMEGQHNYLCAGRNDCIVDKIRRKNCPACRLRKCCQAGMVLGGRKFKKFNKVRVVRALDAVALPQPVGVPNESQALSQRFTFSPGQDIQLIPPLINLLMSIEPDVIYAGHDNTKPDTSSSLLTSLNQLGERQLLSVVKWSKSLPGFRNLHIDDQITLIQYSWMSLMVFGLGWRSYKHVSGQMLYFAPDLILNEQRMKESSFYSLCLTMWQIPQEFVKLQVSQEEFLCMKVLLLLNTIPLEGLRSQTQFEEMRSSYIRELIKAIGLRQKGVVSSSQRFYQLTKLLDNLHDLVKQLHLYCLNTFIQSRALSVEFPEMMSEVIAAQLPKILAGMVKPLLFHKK
In short: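 Stimulus R5020 at 1 nM final; cells HEK293T PR-UAS-bla; medium with 2% charcoal-stripped FBS; compound exposure 16 hr at 37C, 5% CO2; detection by FRET beta-lactamase substrate, 2 hr, room temperature.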

[10] = qHTS assay to identify small molecule antagonists of the TGF-beta/Smad signaling pathway - cell viability counter screen (AID 1346824); also: nearly all actives have a fitted effect of over 50% in size
In short: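 SBE-bla HEK 293T cells were plated overnight at 37 C, then given compounds in DMSO plus TGF-beta1 (added as 0.25 ng/mL solution) for 5 hr. After the bla read, CellTiter-Glo was added to the same wells and luminescence read after 30 min at room temperature.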

[11] = qHTS assay to identify small molecule agonists of the TGF-beta/Smad signaling pathway - cell viability counter screen (AID 1346829); also: top concentration of the series differs between compounds; nearly all actives have a fitted effect of over 45% in size
In short: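 After overnight seating at 37 C and 5% CO2, reporter cells got compounds for 5 hr and FRET substrate for 2 hr; cell viability then came from CellTiter-Glo luminescence.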

[12] = qHTS assay to identify small molecule agonists of the TGF-beta/Smad signaling pathway (AID 1346859; active = well fitted activation curve with a large enough effect in the signal ratio in the repeat runs, not every such curve was filed as active; the % refers to the signal ratio; also: series mostly up to about 77 µM)
In short: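 Screening used HEK 293T SBE-bla cells at 4,000/well. Test agents: 5 hr, 37 C. Detection: FRET substrate, 2 hr RT, then excitation 405 nm with emissions at 460 and 530 nm.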

[13] = biological target: Estrogen receptor beta (Homo sapiens) (UniProt Q92731); test: qHTS assay to identify small molecule antagonists of the estrogen receptor beta (ER-beta) signaling pathway (AID 1259378; active = well fitted inhibition curve with a large enough effect in the signal ratio in the repeat runs, not every such curve was filed as active; the % refers to the signal ratio; also: potency is read from the fitted curve at half-maximal effect)
In short: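 ER-beta-UAS-bla HEK293T (GripTite) cells in 2% charcoal-stripped FBS medium were preincubated 6 hr at 37C, dosed with compound, then stimulated with 1 nM E2 (final) for 16 hr; beta-lactamase reporter read by B/G FRET fluorescence after 2 hr substrate loading.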

[14] = qHTS assay to identify small molecule agonists of the estrogen receptor beta (ER-beta) signaling pathway - cell viability counter screen (AID 1259380); also: nearly all actives have a fitted effect of over 30% in size; also: potency is read from the fitted curve at half-maximal effect
In short: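 Cell viability counter screen: CellTiter-Glo luminescence (30 min, room temperature) measured in the same wells as the beta-lactamase readout, after 16 hr compound exposure at 37C of ER-beta-bla HEK293T cells in 2% charcoal-stripped FBS medium.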

[15] = biological target: Estrogen receptor (Homo sapiens) (UniProt P03372); test: qHTS assay to identify small molecule agonists of the estrogen receptor alpha (ER-alpha) signaling pathway in the presence of an antagonist (AID 1259383; calls by dose curve; also: top concentration of the series differs between compounds; nearly all actives have a fitted effect of over 15% in size)
Chain of Estrogen receptor (Homo sapiens) (P03372 whole entry, looked up): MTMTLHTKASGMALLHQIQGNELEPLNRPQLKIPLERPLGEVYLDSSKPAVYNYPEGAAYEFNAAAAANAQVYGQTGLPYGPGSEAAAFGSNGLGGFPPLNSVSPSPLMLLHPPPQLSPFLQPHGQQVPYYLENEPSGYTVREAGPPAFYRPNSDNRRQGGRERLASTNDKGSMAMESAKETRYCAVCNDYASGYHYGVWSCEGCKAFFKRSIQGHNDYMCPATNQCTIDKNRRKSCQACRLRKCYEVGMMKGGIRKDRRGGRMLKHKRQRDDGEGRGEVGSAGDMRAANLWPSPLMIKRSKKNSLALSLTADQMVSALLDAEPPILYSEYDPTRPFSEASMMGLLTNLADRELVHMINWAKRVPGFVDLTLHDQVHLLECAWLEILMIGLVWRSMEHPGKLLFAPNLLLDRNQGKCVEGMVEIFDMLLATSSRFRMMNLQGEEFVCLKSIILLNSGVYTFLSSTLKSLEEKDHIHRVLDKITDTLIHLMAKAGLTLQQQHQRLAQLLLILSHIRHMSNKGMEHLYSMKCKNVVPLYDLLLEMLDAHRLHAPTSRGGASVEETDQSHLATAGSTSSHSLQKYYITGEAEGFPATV
In short: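 Agonist-mode confirmation run in the presence of 10.0nM (final) ICI-182,780 antagonist. The reporter was ERE-driven luciferase in VM7Luc4E2 cells, grown in charcoal-stripped serum. Cells were exposed to 15-concentration compound series for 22hr, then ONE-Glo luminescence was read.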

[16] = biological target: Progesterone receptor (Homo sapiens) (UniProt P06401); test: qHTS assay to identify small molecule agonists of the progesterone receptor (PR) signaling pathway (AID 1346784; calls by dose curve; also: nearly all actives have a fitted effect of over 30% in size)
In short: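 Reporter assay, GripTite PR-UAS-bla HEK 293T cells: 16 hr exposure to DMSO-dissolved compounds at 37C, 5% CO2, in steroid-depleted (2% charcoal-stripped FBS) medium; beta-lactamase measured by FRET fluorescence.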

[17] = qHTS assay to identify small molecule antagonists of the progesterone receptor (PR) signaling pathway - cell viability counter screen (AID 1346798); also: nearly all actives have a fitted effect of over 50% in size; also: potency is read from the fitted curve at half-maximal effect
In short: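 In the same plates used for the beta-lactamase readout, cell viability of compound- and R5020-treated PR-UAS-bla HEK293T cells (16 hr, 37C) was assessed by CellTiter-Glo luminescence.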

[18] = qHTS assay to identify small molecule agonists of the progesterone receptor (PR) signaling pathway - cell viability counter screen (AID 1346799; calls by dose curve; also: nearly all actives have a fitted effect of over 45% in size)
In short: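 Multiplexed viability read: CellTiter-Glo luminescence, 30 min RT, following LiveBLAzer FRET measurement on PR-UAS-bla HEK293T cells exposed to compounds 16 hr.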

[19] = biological target: Thyrotropin-releasing hormone receptor (Homo sapiens) (UniProt P34981); test: qHTS assay to identify small molecule antagonists of the thyrotropin-releasing hormone receptor (TRHR) signaling pathway (AID 1346877; active = well fitted inhibition curve with a large enough effect in the repeat runs, not every such curve was filed as active; also: series mostly up to about 51 µM)
Chain of Thyrotropin-releasing hormone receptor (Homo sapiens) (P34981 whole entry, looked up): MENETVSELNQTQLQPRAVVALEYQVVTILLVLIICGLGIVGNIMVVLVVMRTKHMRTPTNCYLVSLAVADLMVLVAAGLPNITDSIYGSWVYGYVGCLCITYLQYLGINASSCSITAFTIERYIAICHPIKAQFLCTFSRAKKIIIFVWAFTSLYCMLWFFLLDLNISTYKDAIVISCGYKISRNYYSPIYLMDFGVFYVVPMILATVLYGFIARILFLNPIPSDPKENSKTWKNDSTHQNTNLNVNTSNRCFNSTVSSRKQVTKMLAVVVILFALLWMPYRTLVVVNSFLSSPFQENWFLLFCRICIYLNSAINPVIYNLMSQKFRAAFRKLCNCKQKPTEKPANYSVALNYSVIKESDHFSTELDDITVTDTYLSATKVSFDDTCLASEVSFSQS
In short: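 Antagonist mode: after a 5 min room-temperature compound exposure, cells were stimulated with 1 nM (final) TRH. Dye-loaded TRHR-HEK293 cells were used, and calcium-dependent fluorescence was followed for 3 min, with 15-point titrations run in triplicate.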

[20] = biological target: Androgen receptor (Homo sapiens) (UniProt P10275); test: qHTS assay to identify small molecule agonists of the androgen receptor (AR) signaling pathway in the presence of an antagonist (AID 1259381; calls by dose curve; also: nearly all actives have a fitted effect of over 15% in size)
Chain of Androgen receptor (Homo sapiens) (P10275 whole entry, looked up): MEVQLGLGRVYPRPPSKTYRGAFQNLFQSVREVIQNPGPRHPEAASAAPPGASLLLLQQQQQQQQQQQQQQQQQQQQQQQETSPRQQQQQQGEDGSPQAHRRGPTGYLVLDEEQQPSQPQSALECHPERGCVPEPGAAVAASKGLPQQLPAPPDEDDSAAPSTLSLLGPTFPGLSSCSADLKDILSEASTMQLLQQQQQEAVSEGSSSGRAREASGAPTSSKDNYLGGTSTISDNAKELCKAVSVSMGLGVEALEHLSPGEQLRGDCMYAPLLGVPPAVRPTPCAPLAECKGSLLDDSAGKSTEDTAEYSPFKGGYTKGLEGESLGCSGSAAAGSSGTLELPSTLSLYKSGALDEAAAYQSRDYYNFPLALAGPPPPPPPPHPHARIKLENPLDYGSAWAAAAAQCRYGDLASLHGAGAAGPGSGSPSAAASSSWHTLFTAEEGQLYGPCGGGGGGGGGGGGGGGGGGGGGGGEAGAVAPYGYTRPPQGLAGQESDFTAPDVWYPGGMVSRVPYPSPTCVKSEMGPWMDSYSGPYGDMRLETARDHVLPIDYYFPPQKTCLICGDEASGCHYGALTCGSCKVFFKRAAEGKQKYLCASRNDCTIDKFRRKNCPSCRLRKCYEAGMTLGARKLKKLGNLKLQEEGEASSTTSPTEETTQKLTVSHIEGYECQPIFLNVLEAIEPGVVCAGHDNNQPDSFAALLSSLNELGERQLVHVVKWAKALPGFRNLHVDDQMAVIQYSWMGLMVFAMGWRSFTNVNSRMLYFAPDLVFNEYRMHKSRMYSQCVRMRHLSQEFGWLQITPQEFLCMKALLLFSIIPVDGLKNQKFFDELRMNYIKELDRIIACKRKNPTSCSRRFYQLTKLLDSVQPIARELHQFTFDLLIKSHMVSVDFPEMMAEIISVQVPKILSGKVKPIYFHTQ
In short: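 Agonist-mode confirmation run against 3.0 uM final nilutamide: compounds titrated at 15 concentrations onto MDA-kb2 MMTV-luciferase reporter cells. Luminescence measured with ONE-Glo following 16 hr incubation, 37C, 0% CO2.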

Measured: Potency

COP(=S)(OC)Oc1cc(Cl)c(I)cc1Cl
inactive: [1] | [3] | [4] | [5] | [6] | [7] | [8] | [10] | [11] | [12]
active: [2] 38.6 µM | [9] 21.7 µM

O=C1C(=O)c2cccc3cccc1c23
active: [2] 4.32 µM | [14] 43.2 µM
not listed: [3] | [9] | [12] | [20]
inactive: all other assays above

NS(=O)(=O)C(F)(F)C(F)(F)C(F)(F)C(F)(F)C(F)(F)C(F)(F)C(F)(F)C(F)(F)F
active: [14] 68.6 µM | [17] 9.69 µM
not listed: [5] | [9] | [13] | [16] | [20]
inactive: all other assays above

O=Cc1ccc(Cl)cc1Cl
inactive: [1] | [2] | [13] | [4] | [14] | [5] | [8] | [16] | [10] | [12] | [19]

COC(=O)c1cncn1C(C)c1ccccc1 (centres undefined)
not listed: [3] | [13] | [18] | [19] | [20]
inactive: all other assays above

N#Cc1ccc(Cl)cc1
not listed: [3] | [13] | [16] | [18] | [19] | [20]
inactive: all other assays above

COP(=S)(OC)Oc1ccc([N+](=O)[O-])cc1Cl
active: [4] 48.6 µM | [8] 48.6 µM
not listed: [3] | [13] | [17] | [18] | [19]
inactive: all other assays above

Clc1ccc(C2(Cn3cncn3)CC(Br)CO2)c(Cl)c1 (centres undefined)
inactive: [1] | [2] | [3] | [4] | [14] | [15] | [6] | [7] | [10] | [11] | [12]

N#CCC#N
not listed: [3] | [5] | [11] | [14] | [16] | [17]
inactive: all other assays above

CCOC(=O)C(Cl)C(C)=O (centres undefined)
not listed: [3] | [13] | [19] | [20]
inactive: all other assays above

CNP(=O)(OC)Oc1ccc(C(C)(C)C)cc1Cl (centres undefined)
active: [2] 27.3 µM
not listed: [3] | [9] | [13] | [17] | [18] | [20]
inactive: all other assays above

C=CCN1CC[C@]23c4c5ccc(O)c4O[C@H]2C(=O)CC[C@@]3(O)[C@H]1C5
not listed: [13] | [15] | [19] | [20]
inactive: all other assays above

CCOc1nc(F)cc2nc(S(=O)(=O)Nc3c(Cl)cccc3Cl)nn12
not listed: [3] | [5] | [18] | [20]
inactive: all other assays above

CCC(C)(NC(=O)c1cc(Cl)c(C)c(Cl)c1)C(=O)CCl (centres undefined)
active: [13] 19.4 µM | [4] 61.5 µM | [14] 61.5 µM
not listed: [3] | [5] | [7] | [9] | [12] | [20]
inactive: all other assays above
